Hits are enriched below; roughly 3.5% of the tested compounds scored in any of these assays.
Mtb bLac sens = beta-lactam sensitization of Mtb H37Rv; M. tuberculosis H37Rv growth with meropenem, percent inhibition; inhibition, % at 25 µM; 330,000 tested, 0.27% active; AID 434955; call rule not given here;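 note: growth measured after seven days incubation then overnight dye step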
Rv3671c inh = inhibits the M. tuberculosis serine protease Rv3671c. 320,000 tested, 0.048% active. inhibition, % at 5.96 µM. P9WHR9; in the data active = inhibition above about 38%;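 note: extracellular domain of Rv3671c used as enzyme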
Target sequence (P9WHR9 whole entry, looked up, the tested form may be a part): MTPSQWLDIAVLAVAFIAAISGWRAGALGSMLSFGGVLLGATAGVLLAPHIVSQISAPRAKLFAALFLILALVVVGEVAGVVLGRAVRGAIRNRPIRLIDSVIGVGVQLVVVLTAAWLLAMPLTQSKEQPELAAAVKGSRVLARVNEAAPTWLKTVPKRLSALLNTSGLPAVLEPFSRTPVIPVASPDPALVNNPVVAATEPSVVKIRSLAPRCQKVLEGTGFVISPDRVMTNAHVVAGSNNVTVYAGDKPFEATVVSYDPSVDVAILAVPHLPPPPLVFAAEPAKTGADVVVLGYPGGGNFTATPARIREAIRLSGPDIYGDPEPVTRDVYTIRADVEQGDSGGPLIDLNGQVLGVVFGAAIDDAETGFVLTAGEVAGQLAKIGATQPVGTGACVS
GDH-TPI counter = GDH-TPI coupled enzyme inhibition counter-screen; GDH-TPI coupled enzyme counterscreen, NADH absorbance; inhibition, % at 4.8 µM; 360,000 tested, 1.2% active; AID 588335; in the data active = inhibition above about 30%
UGM FP inh = inhibitors of M. tuberculosis UDP-galactopyranose mutase; purified UGM, fluorescence polarization probe displacement; inhibition, % at 10 µM; 320,000 tested, 0.06% active; in the data active = inhibition above about 10%, passing the limit was not always enough
FBA Mtb inh = inhibitors of M. tuberculosis fructose-bisphosphate aldolase; P9WQA3; inhibition, % at 1 µM; purified M. tuberculosis FBA, fluorescence read-out; 360,000 tested, 2.3% active; in the data active = inhibition above about 27%
Each line names hits and unclear results; the compound was inactive in the other large screens.

Cc1cccc(-c2noc(CCCC(=O)NC3CCCC3)n2)c1	none
N#Cc1nc(-c2ccccc2F)oc1N1CCCCC1	FBA Mtb inh active
N#CCSc1ccccc1NC(=O)COC(=O)CCN1C(=O)C2CC=CCC2C1=O (stereo not drawn)	none
O=c1cc(-c2c(F)c(F)c(F)c(F)c2F)oc2ccccc12	none
COc1ccc(-c2cc3nc(-c4ccccc4)cc(N4CCN(C(=O)c5ccsc5)CC4)n3n2)cc1	none (no result: Mtb bLac sens, Rv3671c inh, UGM FP inh)
O=C(NCCc1ccccc1)c1ccc(=O)[nH]c1	none
COc1ccc(S(=O)(=O)Nc2cc3c4c(c2)CC(=O)N4CCC3)cc1C	none
CC1CCN(C2(O)C(=O)Nc3ccc(Cl)cc32)CC1 (stereo not drawn)	none
COc1ccc(S(=O)(=O)Oc2cccc(/C=N/N=C3/NC(=O)C(CC(=O)O)S3)c2)cc1 (stereo not drawn)	none
Cc1nc(N)c(C#N)c(-c2cccnc2)c1-c1ccccc1	Mtb bLac sens inconclusive
O=S1(=O)CC/C(=N/Nc2ccccn2)c2cc(F)ccc21	GDH-TPI counter 33
Cc1ccc2nc(NC(=O)COC(=O)c3ccncc3)sc2c1	none
Cc1ccc(-c2cc(C(F)F)n3ncc(C(=O)N4CCc5ccccc54)c3n2)cc1	none
COc1ccccc1C=NNC(=O)C(=O)NN=Cc1ccccc1OC	GDH-TPI counter 34.5 (no result: Mtb bLac sens, Rv3671c inh, UGM FP inh)
CCCCCCn1c(=O)n2n(c1=O)C[C@]1(OC(=O)NC3CC3)CN(S(=O)(=O)c3ccc(C)cc3)C[C@]1(O)C2	none (no result: Mtb bLac sens, Rv3671c inh, UGM FP inh)
CN(C)c1ccc(N=Cc2ccco2)cc1	none
Cc1cc(C)n2nc(C(=O)NCCc3ccccc3)nc2n1	none
COc1cc(OC)c(OC)cc1/C=N/NC(=O)CCc1c(C)n[nH]c1C	GDH-TPI counter 56
Cc1cccn2c(=O)c3cc(C#N)c(=N)n(Cc4ccncc4)c3nc12	none (no result: GDH-TPI counter, FBA Mtb inh)
Cc1cc(C(=O)N/N=C/c2ccc[nH]2)no1	GDH-TPI counter 30.7
O=C(C1=C(O)C(=O)N(CCN2CCOCC2)C1c1cccc(Br)c1)c1cc2ccccc2o1 (stereo not drawn)	FBA Mtb inh 134.1
O=C(/C=C/c1cccs1)c1ccc(NC(=O)c2cccc(Br)c2)cc1	GDH-TPI counter 40
Cn1c2ccccc2c2cc(/C=N/NC(=O)c3ccc(N)cc3)ccc21	GDH-TPI counter 36
O=C(CNC(=O)c1ccncc1)N/N=C/c1ccc(O)cc1O	GDH-TPI counter 39.0
Cc1cc(C(=O)N/N=C/c2ccc[nH]2)n[nH]1	GDH-TPI counter 39.1
O=C(NNC(=S)Nc1ccccc1Cl)c1ccncc1	GDH-TPI counter 34
COc1ccc(-c2cc(=O)[nH]c3ccccc23)cc1	UGM FP inh 11.0
COc1cc(C(=O)Nc2ccc3c(c2)CCN3C(C)=O)cc(OC)c1OC	none
Cc1ccsc1/C=N/NC(=O)c1nnn(-c2nonc2N)c1-c1ccc2c(c1)OCO2	GDH-TPI counter 32.3
CC1Oc2ccccc2C=C1/C=N/NC(=O)[C@@H](C)NC(=O)OC(C)(C)C (stereo partly drawn)	GDH-TPI counter 37.5
Cn1c(=O)c2cc(NC(=O)CCc3ccccc3)ccc2n1-c1ccccc1F	FBA Mtb inh 114.0 (no result: Mtb bLac sens, Rv3671c inh, UGM FP inh)
CCOC(=O)CC(=O)CSc1nc(C)cc(C)c1C#N	none
COc1ccc(OC)c(CN2CCN(Cc3cc(=O)oc4cc(O)ccc34)CC2)c1	FBA Mtb inh 114.7
O=C(c1ccco1)N1CCCN(C(=O)c2ccco2)CC1	none
Cc1nc(N)ncc1CCC1OCCO1	none (no result: Mtb bLac sens, Rv3671c inh, UGM FP inh)
Nc1ccc2nc(-c3ccccc3)[nH]c2c1	FBA Mtb inh active
CS(=O)(=O)c1ccc2nc(NC(=O)c3ccc(NS(=O)(=O)c4cccc([N+](=O)[O-])c4)cc3)sc2c1	GDH-TPI counter 88.6
CC(C)CS(=O)(=O)C1=NN2C(=N)/C(=C\c3ccc(OC(=O)c4ccco4)cc3)C(=O)N=C2S1	GDH-TPI counter 33.8
CC(C)Cc1[nH]c(=O)c(C#N)c2c1COC(C)(C)C2	GDH-TPI counter 31.0
Cc1ccc(OCC(=O)NC(=S)Nc2ccc(S(=O)(=O)Nc3cc(C)on3)cc2)c(Br)c1	none
Nc1nc(Nc2cccc(F)c2)nc2ccccc12	none
Cc1nc2ccc(NC(=O)CCS(=O)(=O)c3ccccc3)cc2s1	none
CCCOc1ccc(C(=O)c2nc3c(n2O)CCCCC3)cc1	GDH-TPI counter 31
CCOC(=O)c1cc(-c2ccc(/C=C3/C(=O)NC(=O)C(C#N)=C3C)o2)ccc1Cl	GDH-TPI counter 34.6
COc1cc(/C=C(\C#N)C(N)=O)ccc1OCc1c(C)no[n+]1[O-]	GDH-TPI counter 31.2
N#Cc1nc(-c2ccc(F)cc2)oc1N1CCC(C(N)=O)CC1	FBA Mtb inh active
Cc1ccc2cc(C#N)c(NCc3ccco3)nc2c1	FBA Mtb inh 116
CN(C)C(=O)c1ccc(NC(=O)c2sccc2-c2ccccc2)cc1	none
